Results published in PubChem BioAssay AID1159580 (chemical genetic matrix, 2015).
In all, about 5,500 compounds went through this assay and about 2,000 (36%) were called active. About 18% were inconclusive and are not listed. Cut-off read from the data, not from the text of the source: active = normalized growth mostly below about 0.91 (no sharp cut-off); inconclusive = no clear call, values can overlap the other calls; inactive = mostly above about 0.92. The list shows a part of the results.

Experiment: chemical genetic growth profiling, strain panel (AID 1159580);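 note: tested at 20 µM; growth read once vehicle control cultures reached saturation at 30 °C; 1 = growth at the plate median or of vehicle wells; lower values mean less growth of the strain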
Details: growth OD

Measured: normalized growth

C=CC1=C(C(=O)O)N2C(=O)[C@@H](NC(=O)/C(=N/O)c3csc(N)n3)[C@H]2SC1
inactive: S. cerevisiae deletion strains, locus YJR066W, strain TOR1, stronger effect = lower value 0.95 | S. cerevisiae deletion strains, locus YJR075W, strain HOC1, stronger effect = lower value 1.01 | S. cerevisiae deletion strains, locus YKL009W, strain mrt4, stronger effect = lower value 0.995 | S. cerevisiae deletion strains, locus YKL068W, stronger effect = lower value 1 | S. cerevisiae deletion strains, locus YKL085W, strain MDH1 (second series), stronger effect = lower value 0.989 | S. cerevisiae deletion strains, locus YKL085W, strain MDH1, stronger effect = lower value 0.989 | S. cerevisiae deletion strains, locus YKL160W, strain elf1, stronger effect = lower value 1.02 | S. cerevisiae deletion strains, locus YKL190W, strain CNB1, stronger effect = lower value 1.02 | S. cerevisiae deletion strains, locus YKR001C, strain vps1, stronger effect = lower value 0.979 | S. cerevisiae deletion strains, locus YKR026C, strain gcn3, stronger effect = lower value 1.03 | S. cerevisiae deletion strains, locus YKR091W, strain srl3, stronger effect = lower value 1.02 | S. cerevisiae deletion strains, locus YLL001W, strain dnm1, stronger effect = lower value 1.02 | S. cerevisiae deletion strains, locus YLL026W, stronger effect = lower value 1.03 | S. cerevisiae deletion strains, locus YLL041C, strain sdh2, stronger effect = lower value 1.02 | S. cerevisiae deletion strains, locus YLR027C, strain aat2, stronger effect = lower value 1.02 | S. cerevisiae deletion strains, locus YLR039C, strain RIC1, stronger effect = lower value 1.04 | S. cerevisiae deletion strains, locus YLR058C, strain SHM2, stronger effect = lower value 0.996 | S. cerevisiae deletion strains, locus YLR102C, strain apc9, stronger effect = lower value 0.997 | S. cerevisiae deletion strains, locus YLR113W, strain HOG1, stronger effect = lower value 1.02 | S. cerevisiae deletion strains, locus YLR221C, strain rsa3, stronger effect = lower value 1.04 | S. cerevisiae deletion strains, locus YLR258W, strain gsy2, stronger effect = lower value 1.02 | S. cerevisiae deletion strains, locus YLR262C, strain YPT6 (second series), stronger effect = lower value 1.04 | S. cerevisiae deletion strains, locus YLR262C, strain YPT6, stronger effect = lower value 1.02 | S. cerevisiae deletion strains, locus YLR268W, strain sec22, stronger effect = lower value 1 | S. cerevisiae deletion strains, locus YLR320W, strain mms22, stronger effect = lower value 1.02 | S. cerevisiae deletion strains, locus YLR330W, strain CHS5, stronger effect = lower value 0.992 | S. cerevisiae deletion strains, locus YLR342W, strain FKS1 (second series), stronger effect = lower value 1.02 | S. cerevisiae deletion strains, locus YLR342W, strain FKS1, stronger effect = lower value 1.03 | S. cerevisiae deletion strains, locus YLR357W, strain rsc2, stronger effect = lower value 1.02 | S. cerevisiae deletion strains, locus YLR370C, strain arc18, stronger effect = lower value 1.02 | S. cerevisiae deletion strains, locus YLR371W, strain rom2, stronger effect = lower value 0.994 | S. cerevisiae deletion strains, locus YLR384C, strain iki3, stronger effect = lower value 1.02 | S. cerevisiae deletion strains, locus YLR418C, strain cdc73, stronger effect = lower value 0.998 | S. cerevisiae deletion strains, locus YML016C, strain PPZ1, stronger effect = lower value 0.987 | S. cerevisiae deletion strains, locus YML032C, strain rad52, stronger effect = lower value 1 | S. cerevisiae deletion strains, locus YML120C, strain ndi1, stronger effect = lower value 1.02 | S. cerevisiae deletion strains, locus YML124C, strain tub3, stronger effect = lower value 0.993 | S. cerevisiae deletion strains, locus YMR058W, strain fet3, stronger effect = lower value 1.01 | S. cerevisiae deletion strains, locus YMR078C, strain ctf18, stronger effect = lower value 0.989 | S. cerevisiae deletion strains, locus YMR125W, strain sto1, stronger effect = lower value 1.03 | S. cerevisiae deletion strains, locus YMR129W, stronger effect = lower value 1.01 | S. cerevisiae deletion strains, locus YMR205C, strain PFK2, stronger effect = lower value 1.03 | S. cerevisiae deletion strains, locus YMR223W, strain ubp8, stronger effect = lower value 0.994 | S. cerevisiae deletion strains, locus YMR231W, strain pep5, stronger effect = lower value 1.02 | S. cerevisiae deletion strains, locus YMR263W, strain SAP30, stronger effect = lower value 1.04 | S. cerevisiae deletion strains, locus YMR307W, strain GAS1, stronger effect = lower value 1.05 | S. cerevisiae deletion strains, locus YNL067W, strain RPL9B, stronger effect = lower value 1.08 | S. cerevisiae deletion strains, locus YNL071W, strain lat1, stronger effect = lower value 1.02 | S. cerevisiae deletion strains, locus YNL128W, strain TEP1, stronger effect = lower value 1.02 | S. cerevisiae deletion strains, locus YNL153C, strain GIM3, stronger effect = lower value 1 | S. cerevisiae deletion strains, locus YNL183C, strain NPR1, stronger effect = lower value 0.956 | S. cerevisiae deletion strains, locus YNL209W, strain ssb2, stronger effect = lower value 1.01 | S. cerevisiae deletion strains, locus YNL233W, strain BNI4, stronger effect = lower value 1 | S. cerevisiae deletion strains, locus YNL248C, strain rpa49, stronger effect = lower value 1.04 | S. cerevisiae deletion strains, locus YNL250W, strain rad50, stronger effect = lower value 0.99 | S. cerevisiae deletion strains, locus YNL271C, strain bni1, stronger effect = lower value 0.99 | S. cerevisiae deletion strains, locus YNL298W, strain CLA4, stronger effect = lower value 0.982 | S. cerevisiae deletion strains, locus YNL307C, strain MCK1, stronger effect = lower value 1.01 | S. cerevisiae deletion strains, locus YNL322C, strain KRE1 (second series), stronger effect = lower value 1.04 | S. cerevisiae deletion strains, locus YNL322C, strain KRE1, stronger effect = lower value 1 | S. cerevisiae deletion strains, locus YNR049C, strain mso1, stronger effect = lower value 1.02 | S. cerevisiae deletion strains, locus YNR052C, strain pop2, stronger effect = lower value 1 | S. cerevisiae deletion strains, locus YOL006C, strain TOP1, stronger effect = lower value 0.995 | S. cerevisiae deletion strains, locus YOL012C, strain htz1 1.75 | S. cerevisiae deletion strains, locus YOR001W, strain rrp6, stronger effect = lower value 1.03 | S. cerevisiae deletion strains, locus YOR061W, strain CKA2, stronger effect = lower value 0.994 | S. cerevisiae deletion strains, locus YOR069W, strain VPS5, stronger effect = lower value 0.998 | S. cerevisiae deletion strains, locus YOR070C, strain gyp1, stronger effect = lower value 1.01 | S. cerevisiae deletion strains, locus YOR080W, strain dia2, stronger effect = lower value 1.04 | S. cerevisiae deletion strains, locus YOR083W, strain WHI5, stronger effect = lower value 1.02 | S. cerevisiae deletion strains, locus YOR106W, strain vam3, stronger effect = lower value 1.03 | S. cerevisiae deletion strains, locus YOR136W, strain idh2, stronger effect = lower value 0.988 | S. cerevisiae deletion strains, locus YOR144C, strain elg1, stronger effect = lower value 0.979 | S. cerevisiae deletion strains, locus YOR184W, strain ser1, stronger effect = lower value 0.993 | S. cerevisiae deletion strains, locus YOR231W, strain MKK1, stronger effect = lower value 0.978 | S. cerevisiae deletion strains, locus YOR265W, strain rbl2, stronger effect = lower value 1.02 | S. cerevisiae deletion strains, locus YOR270C, strain vph1, stronger effect = lower value 1.03 | S. cerevisiae deletion strains, locus YOR290C, strain snf2, stronger effect = lower value 1.01 | S. cerevisiae deletion strains, locus YOR316C, strain cot1, stronger effect = lower value 0.994 | S. cerevisiae deletion strains, locus YPL051W, strain arl3, stronger effect = lower value 1.03 | S. cerevisiae deletion strains, locus YPL055C, strain LGE1, stronger effect = lower value 1.03 | S. cerevisiae deletion strains, locus YPL078C, strain atp4, stronger effect = lower value 1.02 | S. cerevisiae deletion strains, locus YPL106C, strain sse1, stronger effect = lower value 1.04 | S. cerevisiae deletion strains, locus YPL240C, strain hsp82, stronger effect = lower value 1.03 | S. cerevisiae deletion strains, locus YPL241C, strain CIN2, stronger effect = lower value 1.01 | S. cerevisiae deletion strains, locus YPL256C, strain CLN2, stronger effect = lower value 0.957 | S. cerevisiae deletion strains, locus YPR141C, strain kar3, stronger effect = lower value 0.984 | S. cerevisiae deletion strains, locus YPR163C, strain tif3, stronger effect = lower value 0.991 | S. cerevisiae deletion strains, locus YPR167C, strain met16, stronger effect = lower value 0.994 | S. cerevisiae deletion strains, strain wtn01, stronger effect = lower value 0.993 | S. cerevisiae strains, strain wild type, stronger effect = lower value 1.03
